LANA DNA inh = KSHV C-LANA DNA binding inhibition; MBP-C-LANA/FAM-LBS DNA binding, fluorescence polarization; 340,000 tested, 0.078% active; inhibition, % at 9 µM;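 active = highest replicate inhibition at or above 60% at 9 µM, even if other replicates fall short; inactive = all replicates below 60% inhibition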;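 also: 0% = neutral control wells and 100% = 4 µM acridine orange control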
GLD-1 TGE inh = GLD-1-TGE RNA interaction inhibition (C. elegans); purified GLD-1 + fluorescein TGE RNA, fluorescence polarization; inhibition, % at 5.96 µM; 320,000 tested, 0.44% active; AID 2280;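 active = percent inhibition above a per-plate cutoff, the plate mean of test compounds plus 3 SD, cut at about 30% in these data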;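 also: 0% = DMSO wells with GLD-1 and probe and 100% = wells lacking GLD-1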
Target sequence (Q17339 whole entry, looked up): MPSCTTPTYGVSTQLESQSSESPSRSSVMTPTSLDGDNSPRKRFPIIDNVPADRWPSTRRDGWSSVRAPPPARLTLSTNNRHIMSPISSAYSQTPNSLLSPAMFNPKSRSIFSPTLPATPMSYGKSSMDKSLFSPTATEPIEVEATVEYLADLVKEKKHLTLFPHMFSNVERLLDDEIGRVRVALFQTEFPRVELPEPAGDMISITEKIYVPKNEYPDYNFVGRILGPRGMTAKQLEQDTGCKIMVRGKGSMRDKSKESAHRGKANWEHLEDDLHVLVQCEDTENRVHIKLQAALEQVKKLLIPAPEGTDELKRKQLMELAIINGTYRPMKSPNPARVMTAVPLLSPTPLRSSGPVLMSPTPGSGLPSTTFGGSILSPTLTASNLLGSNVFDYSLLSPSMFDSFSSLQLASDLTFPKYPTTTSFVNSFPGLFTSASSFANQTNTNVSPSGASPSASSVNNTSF
eLon inh = inhibitors of E. coli Lon protease; P0A9M0; purified E. coli Lon protease, fluorescence polarization; inhibition, % at 7.94 µM; 360,000 tested, 0.42% active; AID 602123; in the data active = inhibition above about 13%, passing the limit was not always enough;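 also: 0% = enzyme with probe and DMSO and 100% = no enzyme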
BCLXL inh = inhibitors of human Bcl-xL; AID 2129; Q07817; 320,000 tested, 0.7% active; GST-Bcl-xL / FITC-Bim BH3 peptide fluorescence polarization; inhibition, % at 10.9 µM;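 active = inhibition above the mean of all tested compounds plus 3 SD, cutoff set per campaign, cut at about 30% in these data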;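 also: 0% = DMSO wells and 100% = unlabeled Bim-BH3 peptide competitor; inhibitors lower millipolarization by displacing the labeled peptide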
Keap1 Nrf2 FP = inhibitors of human Keap1-Nrf2 protein-protein interaction; Q14145; Keap1 Kelch-Nrf2 peptide fluorescence polarization, 1536-well; inhibition, % at 9.4 µM; 340,000 tested, 0.15% active; AID 504523; in the data active = inhibition above about 12%;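 also: human Keap1 Kelch domain with fluorescein labeled Nrf2 9mer peptide probe; 0% = neutral control wells and 100% = peptide positive control; higher means more block of Keap1 binding to Nrf2 peptide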
MEX-5 binding = C. elegans MEX-5 TCR-2 RNA binding activity | AID 1832 | 300,000 tested, 0.38% active | Q9XUB2 | activity score (negative = inhibition of binding), % at 10 µM | MEX-5/FITC-TCR2 RNA binding, fluorescence polarization; hits give low values;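 active = inhibition past about -25% in most replicates, and total fluorescence under double the plate's negative control median, limit read from the data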;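 also: 0% = DMSO and -100% = 5 µM competing unlabeled TCR2 RNA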
E coli Lon conf = E. coli Lon inhibition confirmation. 1,400 tested, 31% active. inhibition, % at 7.94 µM. purified E. coli Lon, fluorescence polarization. AID 602230. shares compounds with eLon inh; in the data active = inhibition above about 16%;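 also: 0% = enzyme with probe and DMSO and 100% = no enzyme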
Starred values were filed as active, the others as inactive. This is a sample that favours compounds with a hit; in the whole collection about 1.2% have one here.

What do the screens show for `CCCCCn1c(=O)[nH]c2cc(C(=O)NCCCN(CC)CC)ccc2c1=O`?
LANA DNA inh: 0; GLD-1 TGE inh: -3; eLon inh: -9; BCLXL inh: 3; Keap1 Nrf2 FP: -3; MEX-5 binding: 0

How did OC[C@@H]1CN(Cc2ccccc2)C[C@H](n2cnc3c(NC4CCCC4)ncnc32)O1 do in these assays?
eLon inh: -6

Results for N=c1c(S(=O)(=O)c2ccc(Br)cc2)cc2c(=O)n3ccccc3nc2n1Cc1ccccc1 ?
LANA DNA inh: 1; GLD-1 TGE inh: 0; eLon inh: -5; BCLXL inh: 0; Keap1 Nrf2 FP: -4; MEX-5 binding: 0

Results for Cn1c(=O)n(CC(=O)N2CCN(c3nnc(-c4ccccc4)c4ccccc34)CC2)c2ccccc21 ?
LANA DNA inh: -1; GLD-1 TGE inh: 3; eLon inh: 6; BCLXL inh: 5; Keap1 Nrf2 FP: -3; MEX-5 binding: -2

How did Cc1cccc(/C=C(\C(=O)O)c2ccc(S(=O)(=O)N3CCCC3)s2)c1 do in these assays?
LANA DNA inh: 6; GLD-1 TGE inh: 6; eLon inh: 1; Keap1 Nrf2 FP: -5

Results for Cc1cc(NC(=O)CSc2cn(CCNC(=O)c3ccccc3)c3ccccc23)no1 ?
LANA DNA inh: 17; GLD-1 TGE inh: 0; eLon inh: 20*; BCLXL inh: 4; Keap1 Nrf2 FP: -4; MEX-5 binding: -3; E coli Lon conf: -7

Results for O=C(NCC1COc2ccccc2O1)c1cccc(S(=O)(=O)N2CCOCC2)c1 (stereo not given) ?
LANA DNA inh: 2; GLD-1 TGE inh: 7; eLon inh: -7; BCLXL inh: -2; Keap1 Nrf2 FP: 3

Results for Cc1cc(C(C)C)n2c(nc3ccccc32)c1C#N ?
GLD-1 TGE inh: -3; BCLXL inh: 4; MEX-5 binding: 1

Results for O=C(Nc1cccc(S(=O)(=O)N2CCCCCC2)c1)C1CC(=O)N(c2ccc3c(c2)OCCO3)C1 (stereo not given) ?
LANA DNA inh: 1; GLD-1 TGE inh: 1; eLon inh: 22*; BCLXL inh: -6; Keap1 Nrf2 FP: -6; MEX-5 binding: 0; E coli Lon conf: -14

How did C[C@H]1CN([C@@H](C)CO)C(=O)c2cc(Br)cnc2O[C@H]1CN(C)C(=O)C1CCC1 do in these assays?
eLon inh: 6

How did COC(=O)c1cccc(NC(=O)Nc2ccc(Cl)cc2)c1 do in these assays?
LANA DNA inh: -2; GLD-1 TGE inh: 9; eLon inh: -1; BCLXL inh: 3; Keap1 Nrf2 FP: -1; MEX-5 binding: -1

How did COc1ccc(-c2onc3ccc(Br)cc23)cc1 do in these assays?
LANA DNA inh: 10; GLD-1 TGE inh: 97*; eLon inh: 39*; BCLXL inh: 113*; Keap1 Nrf2 FP: 9; MEX-5 binding: -13; E coli Lon conf: 86*

What do the screens show for `CC(C)Cn1c(=O)c(C(=O)Nc2ccncc2)c(O)c2ccccc21`?
LANA DNA inh: 19; GLD-1 TGE inh: -1; eLon inh: 35*; BCLXL inh: 10; Keap1 Nrf2 FP: 6; MEX-5 binding: 1; E coli Lon conf: 23*

What do the screens show for `CCCN(C(=O)c1cnccn1)c1c(N)n(Cc2ccccc2)c(=O)[nH]c1=O`?
LANA DNA inh: -1; GLD-1 TGE inh: 5; eLon inh: -16; BCLXL inh: 3; Keap1 Nrf2 FP: -1

What do the screens show for `c1ccc(C(CN2CCCCC2)Oc2ccccn2)cc1` (stereo not given)?
LANA DNA inh: 0; eLon inh: -11; Keap1 Nrf2 FP: 1

What do the screens show for `CCOC(=O)C1=C(C)OC(N)=C(C#N)C1c1ccccc1` (stereo not given)?
LANA DNA inh: -1; GLD-1 TGE inh: 0; eLon inh: 2; BCLXL inh: 8; Keap1 Nrf2 FP: 1; MEX-5 binding: 1

Results for CC(C)(C)c1cc(C(=O)N/N=C/c2ccc(-c3ccccc3[N+](=O)[O-])o2)n[nH]1 ?
LANA DNA inh: 2; GLD-1 TGE inh: 75*; eLon inh: 25*; BCLXL inh: 48*; Keap1 Nrf2 FP: 0; MEX-5 binding: -3; E coli Lon conf: 7

What do the screens show for `Cc1ccc(-c2nnc(N3CCN(C(=O)Cn4c(=O)n(C)c5ccccc54)CC3)c3ccccc23)cc1`?
LANA DNA inh: -1; GLD-1 TGE inh: 0; eLon inh: 24*; BCLXL inh: 5; Keap1 Nrf2 FP: -2; MEX-5 binding: 1; E coli Lon conf: 2

Results for NC(=O)CSc1cn(Cc2cccc(F)c2)c2ccccc12 ?
LANA DNA inh: -2; GLD-1 TGE inh: 0; eLon inh: 26*; BCLXL inh: 4; Keap1 Nrf2 FP: 2; MEX-5 binding: 1; E coli Lon conf: -9

How did COc1ccc(C2Nc3ccccc3NC3=C2C(=O)CC(C)(C)C3)cc1O (stereo not given) do in these assays?
LANA DNA inh: 6; GLD-1 TGE inh: 2; eLon inh: 19*; BCLXL inh: 7; Keap1 Nrf2 FP: 4; MEX-5 binding: 1; E coli Lon conf: 9

Results for Fc1ccccc1C(c1nnnn1Cc1ccc2c(c1)OCO2)N1CCN(Cc2ccco2)CC1 (stereo not given) ?
LANA DNA inh: 1; GLD-1 TGE inh: 1; eLon inh: 16*; BCLXL inh: 3; Keap1 Nrf2 FP: 1; MEX-5 binding: -2; E coli Lon conf: -3

How did CC(C(=O)NCCN1C(=O)S/C(=C\c2cccnc2)C1=O)N1C(=O)c2ccccc2C1=O (stereo not given) do in these assays?
LANA DNA inh: 1; GLD-1 TGE inh: 2; eLon inh: -3; BCLXL inh: 2; Keap1 Nrf2 FP: -6; MEX-5 binding: -1

How did Cc1ccc(N=Cc2cccc(O)c2O)c(C)c1 do in these assays?
LANA DNA inh: 1; GLD-1 TGE inh: 7; eLon inh: 9; BCLXL inh: 27; Keap1 Nrf2 FP: 2; MEX-5 binding: 0

Results for COc1ccc(-n2cnc3c(N)nc(N)nc32)cc1 ?
LANA DNA inh: 2; eLon inh: -1; Keap1 Nrf2 FP: 0

Results for CCOc1ccccc1OCC(=O)Nc1cccc(S(=O)(=O)N2CCCCCC2)c1 ?
LANA DNA inh: -1; GLD-1 TGE inh: -6; eLon inh: 60*; BCLXL inh: 1; Keap1 Nrf2 FP: -4; MEX-5 binding: -1; E coli Lon conf: -6

What do the screens show for `O=C1[C@H]2[C@@H](c3ccccc3)N[C@]3(CCCN(Cc4ccco4)C3=O)[C@H]2C(=O)N1Cc1ccccc1`?
eLon inh: 96*; E coli Lon conf: -4

Results for CCN(c1ccccc1)S(=O)(=O)c1ccc(OC)c(NC(=O)c2cc(F)c(F)c(F)c2F)c1 ?
LANA DNA inh: 0; GLD-1 TGE inh: -4; eLon inh: -3; Keap1 Nrf2 FP: 1

Screens from PubChem BioAssay.
